# Measured values published in PubChem BioAssay (NCATS).
# Results filed as inconclusive are left out. Values without a mark were called inactive. Active and inactive are the calls of the source. Unless noted, calls come from the whole dose curve; as a rule, active = well fitted curve in the direction sought with a large enough effect; inconclusive = small, poorly fitted or top-dose-only effect, or another doubt; inactive = no such curve, though single readings can be large; an effect the other way counts as inactive or inconclusive. Where a SMILES comes first, the peptide text is derived from it. Bridges are numbered along the chain shown (N, C = ends). [ ]: non-standard residue; d: D form. The star is where a group is joined. X1 = CCC(C)C(N)C1=NC(C(=O)*)CS1; dOrn = NCCC[C@@H](N)C(=O)O
# What was measured:
# [1] = qHTS to identify inhibitors of the type 1 interferon - major histocompatibility complex class I in skeletal muscle: primary screen against the NCATS Mechanism Interrogation Plate v5.0 (MIPE) Libary (AID 1347411); details: iHSKM cells + IFN-b, HiBiT-tagged MHC-I luminescence, 24 h; series mostly up to 45.8 µM
# In short: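 Luminescence from HiBiT-tagged endogenous HLA-B*08:01 served as the MHC class I read-out. CRISPR-engineered C25cl48 human myoblasts received 4.0 ng/ml IFN-beta plus compound for 24 hrs, with an 11-point, 1:3 series topping at 46 uM final.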
# [2] = target: Calcium and integrin-binding protein 1 (Homo sapiens) (UniProt Q99828); assay: Primary qHTS for Identification of Calcium Integrin Binding Protein 1 (CIB1) Competitor (AID 1508620); details: CIB1-GST / FITC-alphaIIb peptide fluorescence polarization; series mostly up to 57.7 µM
# In short: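 CIB1-GST (1 uM final) and compound incubated 15 min at room temperature before adding FITC-alphaIIb peptide tracer (100 nM final). Competition for binding read by fluorescence polarization (ex 480, em 540) after another 15 min at room temperature.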
# [3] = target: Cytochrome P450 2D6 (Homo sapiens) (UniProt P10635); assay: Cytochrome P450 family 2 subfamily D member 6 (CYP2D6) small molecule antagonists: luciferase biochemical (cell-free) qHTS assay (AID 1645840; active = well fitted curve in the direction sought with a large enough effect in the repeat runs; an effect the other way counts as inactive or inconclusive); details: P450-Glo CYP2D6 enzyme, luciferin luminescence, 1 h; series mostly up to 57.4 µM
# In short: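 P450-Glo luminescent screen: recombinant CYP2D6 enzyme–proluciferin substrate mix preincubated with compound 10 min at room temperature, then NADPH regeneration added for 1 h at room temperature. Detection reagent added for 20 min; luciferin light read as relative luminescence units.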
# [4] = qHTS for inhibitors of Wild type Zika virus screened against the NCATS CANVASS Library (AID 1347396); details: Vero cells, Zika virus CPE, CellTiter-Glo, 72 h; series mostly up to 45.9 µM
# In short: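 Luminescent CellTiter Glo read-out of virus-induced cytotoxicity, 72 h post-infection, in Vero 766 cells. Compounds were tested at 11 concentrations; uninfected, vehicle-treated wells defined 100% inhibition.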
# [5] = Viability qHTS for inhibitors of the SERCaMP assay screened against the NCATS CANVASS Library (AID 1347400); details: SH-SY5Y SERCaMP cells viability, CellTiter-Glo, 48 h; series mostly up to 92.2 µM
# In short: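 SH-SY5Y SERCaMP MJH297 cells, 1000/well; 4 h settle, 37C/5% CO2; pin-transferred cpds; 48 h; CellTiter-Glo lum. Pos ctrl bortezomib 0.0001 - 4.6 uM.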
# [6] = Redox Reaction Profiling qHTS: Assay Interference Panel against the NCATS CANVASS Library (AID 1347401); details: resazurin-DTT redox cycling, fluorescence, 15 min; series mostly up to 57.1 µM
# In short: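 Cell-free redox surrogate: 5 uM resazurin + 200 uM DTT, 50 mM HEPES pH 7.3/50 mM NaCl; cpds pinned, 11-pt qHTS; Ex525/Em598 read t0 and t=15 min, dark.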
# [7] = target: Calcium and integrin-binding protein 1 (Homo sapiens) (UniProt Q99828); assay: Confirmatory qHTS for Identification of Calcium Integrin Binding Protein 1 (CIB1) Competitor (AID 1508617); details: CIB1 binding competition assay, biochemical qHTS; series mostly up to 114 µM
# In short: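 Compounds at up to 114 uM final met 1 uM GST-tagged CIB1 for 15 min at room temperature (HEPES pH 7.4, 5 mM CaCl2). FITC-labelled alphaIIb peptide, 100 nM, added; polarization read after 15 min more.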
# Sequence of Calcium and integrin-binding protein 1 (Homo sapiens) (Q99828 whole entry, looked up): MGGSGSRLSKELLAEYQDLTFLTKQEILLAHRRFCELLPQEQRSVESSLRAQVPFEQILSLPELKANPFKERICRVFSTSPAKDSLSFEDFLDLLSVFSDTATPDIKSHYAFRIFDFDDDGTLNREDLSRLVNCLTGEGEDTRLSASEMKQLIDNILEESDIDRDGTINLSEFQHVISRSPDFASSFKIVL
# Sequence of Cytochrome P450 2D6 (Homo sapiens) (P10635 whole entry, looked up): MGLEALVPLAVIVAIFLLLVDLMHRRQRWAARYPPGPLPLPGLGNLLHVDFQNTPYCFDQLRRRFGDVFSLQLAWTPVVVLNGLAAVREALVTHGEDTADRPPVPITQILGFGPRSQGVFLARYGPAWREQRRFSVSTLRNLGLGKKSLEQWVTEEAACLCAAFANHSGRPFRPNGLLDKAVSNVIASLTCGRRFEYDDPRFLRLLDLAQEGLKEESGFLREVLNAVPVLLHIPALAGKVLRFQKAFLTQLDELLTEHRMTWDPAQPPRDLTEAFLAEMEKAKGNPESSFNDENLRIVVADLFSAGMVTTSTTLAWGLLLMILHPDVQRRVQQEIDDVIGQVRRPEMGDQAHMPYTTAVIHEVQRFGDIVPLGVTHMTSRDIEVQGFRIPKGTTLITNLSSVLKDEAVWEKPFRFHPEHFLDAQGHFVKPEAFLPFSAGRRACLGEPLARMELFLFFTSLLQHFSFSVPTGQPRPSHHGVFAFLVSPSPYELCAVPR
structure (smiles),measurement,setting,value
Cc1nnc(C(C)C)n1C1CC2CCC(C1)N2CC[C@H](NC(=O)C1CCC(F)(F)CC1)c1ccccc1 (stereo partly specified),Potency,[1],inactive
same,Potency,[2],inactive
NS(=O)(=O)NCCNc1nonc1C(=Nc1ccc(F)c(Br)c1)NO,Potency,[1],inactive
same,Potency,[2],inactive
COc1cc2c(cc1O)CCN[C@]21CS[C@@H]2c3c(OC(C)=O)c(C)c4c(c3[C@H](COC1=O)N1[C@@H]2[C@H]2c3c(cc(C)c(OC)c3O)C[C@@H]([C@@H]1O)N2C)OCO4,Potency,[1],84.8 nM (active)
O=C(O)c1cnn(-c2nc3cc(OC(F)(F)F)c(Cl)cc3[nH]2)c1,Potency,[1],inactive
CC1=C(/C=C/C(C)=C/C=C/C(C)=C/C=C/C=C(C)/C=C/C=C(C)/C=C/C2=C(C)CCCC2(C)C)C(C)(C)CCC1,Potency,[1],inactive
Cc1nn(C)c(COc2ccc(N3CCN(S(=O)(=O)N(C)C)CC3)cc2)c1-c1cccc2c(CCCOc3cccc4ccccc34)c(C(=O)O)n(CCN3CCOCC3)c12,Potency,[1],inactive
same,Potency,[2],inactive
same,Potency,[3],inactive
C/C=C/C=C/C(CC(=O)O)Nc1ccc(C=O)cc1 (stereo unspecified),outcome,[4],inactive
same,outcome,[5],inactive
same,outcome,[6],inactive
same,Potency,[2],inactive
CN1C(=O)N[C@@H](Cc2c[nH]c3c(Cl)cccc23)C1=O,Potency,[1],inactive
same,Potency,[2],inactive
CCC(C)C(N)C1=NC(C(=O)N[C@@H](CC(C)C)C(=O)N[C@H](CCC(=O)O)C(=O)N[C@H](C(=O)N[C@H]2CCCCNC(=O)[C@H](CC(N)=O)NC(=O)[C@@H](CC(=O)O)NC(=O)[C@H](Cc3cnc[nH]3)NC(=O)[C@@H](Cc3ccccc3)NC(=O)[C@H]([C@@H](C)CC)NC(=O)[C@@H](CCCN)NC2=O)[C@@H](C)CC)CS1 (stereo partly specified) (X1-L[dE]IK[dOrn]I[dF]H[dD]N; lactam 4-C),Potency,[1],inactive
same,Potency,[2],inactive
same,Potency,[3],inactive
C/C=C(\C)C(=O)O[C@@H](C)[C@H]1CC[C@]2(O)C3CCC4C[C@@H](OC5CC(OC)C(OC6CC(OC)C(OC7CC(OC)C(OC8OC(C)C(OC9OC(CO)C(O)C(O)C9O)C(OC)C8O)C(C)O7)C(C)O6)C(C)O5)CC[C@]4(C)C3[C@H](O)[C@@H](O)[C@]12C (stereo partly specified),"activity change, negative = inhibition",[2],-0.005% [at 12.4 µM]
CCS(=O)(=O)N1CCC([C@@H](C)n2c(C)c(C(=O)NCc3c(OC)cc(C)[nH]c3=O)c3ccccc32)CC1,Potency,[1],inactive
same,Potency,[2],inactive
same,Potency,[3],inactive
CC(=O)c1cnc2ccc(-c3cc(Cl)c(O)c(Cl)c3)nc2c1NC1CCC(CN(C)C)CC1 (stereo unspecified),Potency,[1],151 nM (active)
same,Potency,[2],inactive
same,Potency,[3],inactive
NC(=O)[C@H]1CCCCc2c1[nH]c1ccc(Cl)cc21,Potency,[2],inactive
COc1c(OC2OC(CO)C(O)C(O)C2O)ccc(O)c1C(=O)OCc1ccccc1O[C@@H]1O[C@H](CO)[C@@H](O)[C@H](O)[C@H]1O (stereo partly specified),Potency,[2],inactive
CC(=O)c1c(O)cc2c(c1C)C(=O)CC(O)C2 (stereo unspecified),Potency,[7],inactive
COc1ccc([C@H]2Cc3cccc(O)c3C(=O)O2)cc1,Potency,[2],inactive
Cn1ccnc1CCOC(c1cc2nccc(C(=O)O)c2[nH]1)c1ccccc1Cl (stereo unspecified),Potency,[2],inactive
O=C(NCC(=O)N1CC[C@H](NC2CCC(O)(c3ccc(-c4ncccn4)cn3)CC2)C1)c1cccc(C(F)(F)F)c1 (stereo partly specified),Potency,[1],inactive
same,Potency,[2],inactive
same,Potency,[3],inactive
CC1(C)CC[C@]2(C(=O)O)CC[C@]3(C)C(=CCC4[C@@]5(C)CCC(O[C@@H]6OC[C@H](O)[C@H](O)[C@H]6O[C@@H]6O[C@H](CO)[C@@H](O)[C@H](O)[C@H]6O)[C@@](C)(CO)C5CC[C@]43C)[C@@H]2C1 (stereo partly specified),Potency,[2],inactive
O=C(O[C@@H]1O[C@H](CO)[C@@H](O)[C@H](O)[C@H]1O)c1c(O)cc(O)cc1/C=C/c1ccccc1,Potency,[2],inactive
CC1(C)CC[C@]2(C(=O)O[C@@H]3O[C@H](CO)[C@@H](O)[C@H](O)[C@H]3O)CC[C@]3(C)C(=CCC4[C@@]5(C)C[C@@H](O)[C@H](O)C(CO)(CO)C5CC[C@]43C)C2[C@@H]1O (stereo partly specified),Potency,[2],inactive
C[C@H](CCC(=O)O)[C@H]1CC[C@H]2[C@@H]3[C@H](O)C[C@@H]4C[C@H](O)CC[C@]4(C)[C@H]3CC[C@]12C,Potency,[1],inactive
same,Potency,[3],inactive
CC(/C=C/C1(O)C2(C)COC1(C)CC(=O)C2)O[C@@H]1O[C@H](CO)[C@@H](O)[C@H](O)[C@H]1O (stereo partly specified),Potency,[2],inactive
OC[C@H]1O[C@@H](n2cnc3c2NC=NC[C@H]3O)C[C@@H]1O,Potency,[1],inactive
same,Potency,[2],inactive
same,Potency,[3],inactive
Cc1c(-c2ccnn2C)cc(C(=O)NCc2ccc(S(C)(=O)=O)cn2)c(=O)n1-c1cccc(C(F)(F)F)c1,Potency,[1],inactive
same,Potency,[2],inactive
same,Potency,[3],inactive
